# Shown are actives, neighbours in structure and some others; about 4.3% of the full set was active somewhere.
# UBC13 polyUb: blocks human UBC13 polyubiquitin chain formation. 0.47% of 330,000 active. inhibition, % at 20 µM. TR-FRET. AID 485273; in the data active = inhibition above about 45%, passing the limit was not always enough; inconclusive = no clear call, values can overlap the other calls
# Target sequence (P61088 whole entry, looked up): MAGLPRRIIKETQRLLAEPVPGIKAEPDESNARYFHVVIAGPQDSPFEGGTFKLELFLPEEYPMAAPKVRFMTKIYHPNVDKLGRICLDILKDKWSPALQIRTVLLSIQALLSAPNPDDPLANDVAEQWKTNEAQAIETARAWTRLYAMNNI
# NR3A LBD binder: NR3A (human) ligand-binding domain modulation. AID 1259313. 2.5% of 340,000 active. Tm shift relative to glycine control, % at 25 µM. NR3A LBD differential scanning fluorimetry, Tm shift; 0% = protein alone, 100% = glycine-bound protein;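 active = melting temperature shift of at least 10% of the positive control shift, at one fixed dose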
# dFosB act: mouse delta FosB homodimer activation. purified delta FosB, TAMRA-CDK5 oligo fluorescence polarization; percent of positive-control signal above neutral wells. activation, % at 25 µM. 0.99% of 340,000 active. AID 493131;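 active = mean activation above about 17%, with every replicate also reaching it, limit read from the data, passing the limit was not always enough; inconclusive = only one of the two conditions met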
# Target sequence (P13346 whole entry, looked up): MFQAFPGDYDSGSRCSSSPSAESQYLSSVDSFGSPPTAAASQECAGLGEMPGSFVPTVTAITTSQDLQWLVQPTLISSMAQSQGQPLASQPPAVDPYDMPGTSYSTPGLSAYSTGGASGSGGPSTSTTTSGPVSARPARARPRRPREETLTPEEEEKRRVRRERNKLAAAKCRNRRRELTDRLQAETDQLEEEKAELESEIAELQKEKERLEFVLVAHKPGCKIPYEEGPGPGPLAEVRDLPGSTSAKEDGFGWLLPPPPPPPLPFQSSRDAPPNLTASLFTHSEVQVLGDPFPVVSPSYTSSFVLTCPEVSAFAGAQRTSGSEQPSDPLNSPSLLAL
# Yeast superoxide: caloric restriction mimetics inhibiting age-related superoxide in yeast. S. cerevisiae aged cells, superoxide DHE fluorescence; active compounds read low. superoxide response (% of plate mean), % at 10 µM. 0.18% of 330,000 active. AID 2690;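 active = superoxide response under a set limit, about three screen SD below normal, cut at about 65% in these data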;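 note: yeast aged for seven days with compound at 30 °C before DHE staining; 100% = average MFI of all compound-treated wells on the plate with controls excluded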
# NALP1 yeast inh: inhibitors of NALP1 inflammasome in yeast. S. cerevisiae NALP1/ASC/caspase-1 growth, X-gal OD620, 72 h. inhibition, % at 10 µM. 0.61% of 280,000 active; in the data active = inhibition mostly above about 24%, no sharp cut-off; inactive = mostly below about 32%
# Starred values were filed as active, the others as inactive; u = inconclusive; x = no result shown.
SMILES,UBC13 polyUb,NR3A LBD binder,dFosB act,Yeast superoxide,NALP1 yeast inh
Cc1ccc(CNC(=O)CCCCn2c(=O)[nH]c3ccsc3c2=O)cc1,12.3,-2.0,-3.8,89.8,-2.0
Nc1nc(COc2ccccc2C=O)nc(Nc2ccccc2)n1,-0.3,2.4,58.5*,110.8,x
O=C(CNc1ccc(F)cc1Cl)Nc1cccc(S(=O)(=O)N2CCCCC2)c1,6.3,12.7*,-1.4,109.1,x
CCc1ccccc1NC(=O)c1cccc(NC(=O)/C=C/c2ccco2)c1,-3.7,-3.7,-3.9,113.6,20.6
COc1ccc(NC(=O)c2nc(SC)ncc2Cl)cc1,8.1,-0.1,0.3,109.2,x
Cc1ccc(C(=O)NCCSC2CCCCC2)cc1S(=O)(=O)Nc1ccccc1,2.5,16.4*,-8.6,90.8,13.0
CC(=O)c1sc(N/N=C\c2ccc(Br)cc2)nc1C,-15.8,15.5*,-3.0,90.7,23.2
COc1ccc(/C=N/NC(=O)c2cccc([N+](=O)[O-])c2)cc1OC,-7.4,1.6,3.2,110.9,-3.6
Cc1cc(C)cc(-n2ncc3c2CCCC3NC(=O)c2ccccc2N2CCOCC2)c1 (stereo not given),10.0,-2.1,-8.1,111.2,13.4
Cc1ccc(-n2nc(C)c3c(C)c(CCC(=O)NC(C)c4ccccc4)c(C)nc32)cc1 (stereo not given),14.6,0.6,-2.1,106.6,38.9*
Cc1cccc(C)c1NC(=O)CNC(=O)C(C)N1CCN(c2cccc(Cl)c2)CC1 (stereo not given),12.1,1.6,-8.2,103.0,x
COc1ccc(/C=N/NC(=O)c2ccc(F)cc2)cc1CN1CCc2cc(OC)c(OC)cc2C1C (stereo not given),10.8,-1.2,-1.4,95.1,10.5
O=C(NC(=S)NNC(=O)c1ccco1)c1ccc(Br)cc1,-15.2,-1.4,6.1,243.6,-2.3
OCCC1CN(Cc2cn[nH]c2C2CCCCC2)CCN1C1CCCCC1 (stereo not given),-1.3,-2.4,2.0,93.0,13.3
O=C(/C=C/c1ccc(S(=O)(=O)NCc2ccco2)cc1)N1CCN(c2ccccc2)CC1,1.1,15.6*,-8.2,93.3,12.2
COc1ccc(NS(=O)(=O)c2ccc(C(=O)N3CCC(C)CC3)cc2)cc1,12.7,0.9,-5.6,96.1,x
Cc1ccc(C)c(NC(=O)NNC(=O)c2cc3ccccc3cc2O)c1,8.2,1.7,u,94.2,-5.6
O=C(O)c1ccc(/C=N/NC(=O)c2cc(-c3ccc4c5c(cccc35)CC4)n[nH]2)cc1,-4.0,-38.5,3.1,96.0,14.6
COc1ccccc1NC(=S)NC(=O)c1ccc(-c2ccc(Cl)cc2)o1,-12.0,-9.3,-6.0,91.0,1.2
CCOc1ccccc1CNc1ccc(N2CCOCC2)c(C(=O)O)c1,7.5,1.3,-0.6,91.8,19.5
COCCOc1ccc(C(F)(F)F)cc1NC(=O)COC(=O)Cc1c[nH]c2ccccc12,10.4,21.4*,-20.8,95.0,x
Nc1nonc1-n1nnc(C(=O)N/N=C/c2cccc(Cl)c2)c1CSc1ccccc1,-15.4,6.0,x,111.2,x
Cc1c(C(=O)C(=O)N2CC=C(c3ccccc3)CC2)c2ccccc2n1C,-7.7,-0.5,-4.2,93.3,22.6
CCCN(CC(=O)Nc1ccccc1C)C(=O)c1ccc(=O)n(Cc2ccccc2)n1,-3.3,3.5,-4.8,101.1,x
Nc1c(C(=O)Nc2ccc3c(c2)OCCO3)nnn1CCc1ccccc1,7.5,-1.6,-7.5,94.7,-7.0
SMILES,UBC13 polyUb,NR3A LBD binder,dFosB act,Yeast superoxide,NALP1 yeast inh
Cc1cc(N2CCN(C)CC2)nc2ccc(NC(=S)NCCN3CCc4ccccc4C3)cc12,16.1,0.2,34.7*,87.7,-11.8
CN(C)Cc1c(C(=O)N/N=C/c2ccc(-c3ccccc3)cc2)nnn1-c1nonc1N,4.0,3.3,-9.4,103.4,33.9
N=c1n(CCN2CCCCC2)c2ccccc2n1CC(O)c1ccc(Cl)c(Cl)c1 (stereo not given),22.2,-1.3,-7.8,84.8,43.4*
CC(=O)Nc1sc(N/N=C/c2ccccc2)nc1-c1ccc(C)cc1,0.6,11.2*,-2.8,89.6,12.7
COc1ccc(C(C[N+](=O)[O-])C2(c3ccc(OC)c(OC)c3)C(=O)c3ccccc3C2=O)cc1 (stereo not given),x,-0.1,0.1,118.2,103.8*
CC(NC(=O)COc1ccc(N(C)S(=O)(=O)c2ccccc2)cc1)c1ccccc1 (stereo not given),-0.9,-0.7,-10.7,94.7,12.9
Cc1csc(N(C(=O)c2cccc(S(=O)(=O)N(C)C)c2)c2ccccc2)n1,-4.8,12.2*,0.0,81.3,-0.4
CC(OC(=O)C1=COCCO1)C(=O)NC1(C#N)CCCCC1 (stereo not given),2.5,11.2*,-2.8,84.8,x
CC/C(=N\NC(=O)c1nnn(-c2nonc2N)c1CN(C)c1ccccc1)c1ccccc1,-5.8,242.0*,-12.2,115.9,-2.7
CC(=O)Nc1ccc(/C=N/NC(=O)CCN2CCN(c3ccccc3)CC2)cc1,8.5,33.0*,-1.1,92.6,-7.8
O=C(O)c1cccc(N2C(=O)c3cc([N+](=O)[O-])cc4cc([N+](=O)[O-])cc(c34)C2=O)c1,-53.9,3.4,-7.5,101.0,3.9
CC1CCN(C(=O)C2CCN(S(=O)(=O)c3ccc(-n4cnnn4)cc3)CC2)CC1,0.1,-1.8,-2.0,105.3,-6.9
COc1ccccc1Oc1coc2cc(OC(=O)N3CCOCC3)ccc2c1=O,4.5,0.1,-6.3,84.0,25.8
Cc1ccc2nc(N(CCCN(C)C)C(=O)CCc3ccccc3)sc2c1,x,-0.7,-54.5,147.0,47.8*
O=C(COC(=O)c1ccccc1Nc1ccccc1)NCc1ccccc1,3.7,-6.8,-2.5,90.8,19.1
CCN(CC)c1ccc(C=C2C(=O)OC(c3ccccc3)OC2=O)cc1 (stereo not given),-19.8,31.6*,6.6,100.2,0.8
CCOc1ccc(NC(=O)Nc2ccc3nsnc3c2)cc1,3.2,25.6*,5.7,84.6,8.7
O=C(CN1CCN(C(=O)c2cncn2-c2ccccc2)CC1)Nc1ccccc1Cl,-3.8,1.4,-5.8,92.6,x
Cc1nnc2ccc(-c3ccc(NS(=O)(=O)c4ccc(F)cc4F)cc3)nn12,2.7,1.1,-3.7,105.7,x
N#CCOc1ccccc1CNC[C@H]1O[C@@H](n2cnc(C(N)=O)n2)[C@H](O)[C@@H]1O,x,3.1,2.1,x,x
Cc1cccc(C)c1NC(=O)CN1CCN(CC(=O)NCC2(N3CCCCC3)CCCCC2)CC1,7.1,-1.2,-9.7,90.2,x
CCC(c1nnnn1C(C)(C)CC)N(CCCO)Cc1cc2cc(C)cc(C)c2[nH]c1=O (stereo not given),x,4.1,-11.3,x,34.6*
CCCc1c(C)nn(C(=O)/C(C#N)=N/Nc2ccccc2[N+](=O)[O-])c1C,-9.0,14.6*,0.1,80.5,-1.4
CC1N(C)c2cc(NC(=O)c3ccco3)ccc2C1(C)C (stereo not given),-0.8,-25.0,144.6*,105.3,0.9
CC(=O)Nc1ccc(N=Cc2c(O)ccc3ccccc23)cc1,-62.5,39.4*,-5.5,109.2,-3.3
SMILES,UBC13 polyUb,NR3A LBD binder,dFosB act,Yeast superoxide,NALP1 yeast inh
CN1CCN(S(=O)(=O)c2ccc3ccccc3c2)CC1,2.3,-0.8,-5.1,86.2,20.3
CCCNC(=O)c1nnsc1S(=O)(=O)c1ccc(Cl)cc1,3.1,-2.2,-2.3,x,104.1*
N#CCc1ccc(NC(=O)Nc2cccc3ccccc23)cc1,-4.6,21.4*,-0.7,128.1,11.2
CCOC(=O)C1CCN(C(=O)c2cc(S(=O)(=O)N3CCOCC3)ccc2C)CC1,3.1,4.0,-14.2,80.1,x
COc1ccccc1C(CNC(=O)c1cccc(S(=O)(=O)Nc2ccc(C)cc2)c1)N1CCCC1 (stereo not given),10.1,-0.4,-2.7,112.8,x
COC(=O)c1cccc(NC(=O)Nc2ccc(Cl)c(Cl)c2)c1,5.7,42.9*,-11.2,123.1,3.3
COc1ccc(OC)c(-c2c3cc(O)c(=O)cc-3oc3cc(O)c(O)cc23)c1,x,-17.4,46.1*,104.8,15.1
Cc1cc(COc2ccccc2)oc1C(=O)O,-4.4,1.6,-4.1,96.3,17.8

# Assay outcomes (PubChem BioAssay)
